Screening results deposited in PubChem by National Center for Advancing Translational Sciences (NCATS).
LASV entry inh: qHTS for Inhibitors of binding or entry into cells for Lassa Virus. Lassa virus pseudotype entry inhibition, cell reporter. Potency, µM (series often up to 37.9 µM), for inactives: top-dose activity change, negative = inhibition, most hits filed as inhibitors. 1.2% of 300,000 active; calls by dose curve; tested in HEK293 cells; also: potency is read from the fitted curve at half-maximal effect; % is scaled to controls: 0 for no effect and ±100 for the full control effect; nearly all actives have a fitted effect of over 50% in size
HCMV antiviral: qHTS Assay for inhibitors of the human cytomegalovirus (HCMV). AID 1259415, 2018. activity change, negative = inhibition, % at 57.5 µM. HFF cells, HCMV-luciferase reporter, 72 h; hits give low values. 4.5% of 410,000 active; in the data active = activity change below about -60%; inconclusive = no clear call, values can overlap the other calls; inactive = above about -39%; also: % is scaled to controls: 0 for no effect and ±100 for the full control effect
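Human foreskin fibroblasts infected with luciferase-reporter HCMV at MOI 1 PFU/cell, compounds at two doses. Luciferase measured 72 h post infection; normalized to buffer-only basal and Salinomycin (10uM) controls.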
FMDV antiviral: High Throughput Screening for Foot and Mouth Disease Virus Antivirals. FMDV antiviral cell-based qHTS. Potency, µM (series often up to 57.9 µM), for the others: at the top dose activity change, negative = inhibition, usual class: inhibitors. 1.2% of 410,000 active. AID 1159524, 2015; calls by dose curve; tested in HEK293T cells; also: read-out not given here; potency is read from the fitted curve at half-maximal effect; % is scaled to controls: 0 for no effect and ±100 for the full control effect; nearly all actives have a fitted effect of over 45% in size
SARS PLP yeast: qHTS of Yeast-based Assay for SARS-CoV PLP; S. cerevisiae expressing SARS-CoV PLpro, growth rescue; Potency, µM (top dose mostly 32.9 µM), for the others: at the top dose activity, positive = growth rescue, usual class: activators; 0.19% of 330,000 active; calls by dose curve; also: potency is read from the fitted curve at half-maximal effect; 0% is about no effect; nearly all actives have a fitted effect of over 55% in size
MARV entry inh: qHTS for inhibitors of binding or entry into cells for Marburg Virus. 1.8% of 300,000 active. Potency, µM (doses to about 37.8 µM), for the others: at the top dose activity change, negative = inhibition, actives largely listed as inhibitors. AID 540276, 2011. Marburg virus pseudotyped entry inhibition, cell reporter; calls by dose curve; tested in HEK293 cells; also: potency is read from the fitted curve at half-maximal effect; % is scaled to controls: 0 for no effect and ±100 for the full control effect
HCV inhibitor: qHTS Assay for Inhibitors of Hepatitis C Virus (HCV); Huh7.5.1 HCVcc-Cre infection, luciferase reporter, 44 h; Potency, µM (series often up to 41.8 µM), for the others: top-dose activity change, negative = inhibition, usual class: inhibitors; 3.4% of 340,000 active; active = well fitted inhibition curve with a large enough effect; inconclusive = small, poorly fitted or top-dose-only effect, or another doubt; inactive = no such curve, though single readings can be large or run the other way; also: potency is read from the fitted curve at half-maximal effect; % is scaled to controls: 0 for no effect and ±100 for the full control effect
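Reporter virus HCVcc-Cre (~0.5 moi) infects cells exposed to compound; seeding density 1,000 cells/well with 4 h settling beforehand. Luminescence, 15 sec read, taken 44 h post-infection following a 15 min RT substrate incubation.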
Numbers without * were called inactive; ? = inconclusive; . = no result given; [ ] = another dose, or the depositor's remark. In the library only some 8% were active in any assay of this set; here they are far more common.

SMILES	LASV entry inh	HCMV antiviral	FMDV antiviral	SARS PLP yeast	MARV entry inh	HCV inhibitor
COc1ccccc1-c1ccnc(-n2ncc(C(=O)N[C@H]3CCCCNC3=O)c2C2CC2)n1	.	.	40%	.	.	.
COc1ccc(-n2c(O)c(/C(C)=N/Nc3ccccc3)c(=O)[nH]c2=O)cc1	?	-17	-2%	-1%	?	-7%
CCCC1(C)Nc2ccccc2-c2nc3ccccc3n21 (centres undefined)	24%	73	0%	-20%	-4%	-16%
CC(=O)c1ccc(F)c(-c2cc(C)cc3c2OC(CNC(=O)C2CCCCN2C)C3)c1 (centres undefined)	.	.	-14%	.	.	.
Cn1cc(-c2cc3cnc(Nc4ccc5c(c4)OCO5)cc3n2C)cn1	.	-7	.	.	.	.
COc1ccc(CN2CCN(Cc3ccccc3)CC2)c(OC)c1	-19%[14.3 µM]	17	-13%	0%	18µM*	.
COC(=O)c1c(NC(=O)COc2cccc(C(F)(F)F)c2)sc2c1CCCC2	22%[46.1 µM]	12	-18%	.	.	.
c1ccc(-c2nc(NCc3ccco3)c3ccccc3n2)nc1	?	-102*	?	-17%	?	?
CC(=O)OC(C)(C)/C=C/C(=O)C(C)(O)C1C(O)CC2(C)C3CC=C4C(CC(O)C(=O)C4(C)C)C3(C)C(=O)CC12C (centres undefined)	0.13µM*	-98*	32µM*	.	?	?
COc1ccc2cc(-c3nc4ccc(C(=O)O)cc4[nH]3)c(=O)oc2c1	10µM*	-16	1µM*	.	.	.
O=C(Nc1ccc(Cl)cc1)Nc1nnc(CSCc2ccccc2)s1	24%	-70*	0%	-3%	6%	5%
CCCCNC(=O)c1cc2n(n1)[C@@H](C(F)(F)F)C[C@H](c1ccccc1)N2	.	.	.	.	-19%	.
O=C(NCCc1ccncc1)[C@@H]1[C@@H](CO)[C@@H]2Cn3c(ccc(-c4ccccc4)c3=O)[C@@H]2N1C(=O)C1CC1	.	9	.	.	.	.
Cc1nnc2nc(-c3ccccc3)nc(-c3ccccc3)n12	.	-80*	9%	-2%	.	?
NC(=O)CSc1nnnn1-c1cccc(Cl)c1	4%	1	-18%	8%	15%	33%
Cc1sc2ncnc(NCC(O)c3ccc([N+](=O)[O-])cc3)c2c1C (centres undefined)	?	-79*	?	-2%	?	11µM*
O=C(CN1CCCC1c1cccs1)Nc1cccc(S(=O)(=O)N2CCCC2)c1 (centres undefined)	.	-33	-25%	2%[6.58 µM]	.	10µM*
N#CC1=C(N)C(C#N)(C#N)[C@H](c2c(F)cccc2F)[C@H]2CC3(CC=C12)OCCO3	-16%	-107*	?	2%	?	-7%
Cc1ccccc1-n1c(/C=C/c2c(C)n(C)c3ccccc23)nc2ccccc2c1=O	-5%[46.1 µM]	-19	-27%	.	.	.
COc1cnc(-c2ccccc2)[nH]c1=O	-22%[46.1 µM]	-1	-7%	-6%	8%[46.1 µM]	9%
N#Cc1cnn(-c2ccccc2)c1N	?	-30	.	-3%	11%	?
Cc1ccc(-n2c(Cn3nc(C(F)F)cc3C(F)F)n[nH]c2=S)cc1	24%	23	18%	-1%	6%	18%
COc1ccc2oc(C(=O)N3CCN(S(=O)(=O)c4cccc([N+](=O)[O-])c4)CC3)c(C)c2c1	-1%[46.1 µM]	-67*	-29%	-1%	?	4%
Oc1ccccc1-c1nc(NCc2ccccc2)c2ccccc2n1	-31%[46.1 µM]	-31	-16%	2%	?	11µM*
COC(=O)c1sc(NC(=O)c2oc3ccccc3c2C)nc1C	?	139	17%	4%	0%	13%
O=C(/C=C/c1ccccc1)NC(=S)NNC(=O)c1cnccn1	7.9µM*	-98*	3%	-14%	?	?
Cc1ccc(C(=O)N2CCCC(N3CCN(c4ccccc4C)CC3)C2)c(=O)[nH]1 (centres undefined)	.	-70*	-3%	11%	.	14%
